Test results: article PMC10726135, “HNF4α isoforms regulate the circadian balance between carbohydrate and lipid metabolism in the liver”
Whole data set: some 18,000 sequences, median “log2 normalized intensity” near 0.36, cut for the highest 2% near 7.3. This excerpt belongs to a sample that is enriched for the highest values.

biological target: T1, HNF4alpha8 (COS-7 nuclear extract) (Homo sapiens, UniProt P41235-5 1-452); assay: protein-binding microarray; COS-7 nuclear extract on double-stranded Agilent 4x180k PBM; binding buffer, salt, pH and temperature not given in the material; high values mean tight binding; settings: chain copies: 2; label: 3' end of strand 1 on the slide; dsDNA, one strand shown
T1 sequence: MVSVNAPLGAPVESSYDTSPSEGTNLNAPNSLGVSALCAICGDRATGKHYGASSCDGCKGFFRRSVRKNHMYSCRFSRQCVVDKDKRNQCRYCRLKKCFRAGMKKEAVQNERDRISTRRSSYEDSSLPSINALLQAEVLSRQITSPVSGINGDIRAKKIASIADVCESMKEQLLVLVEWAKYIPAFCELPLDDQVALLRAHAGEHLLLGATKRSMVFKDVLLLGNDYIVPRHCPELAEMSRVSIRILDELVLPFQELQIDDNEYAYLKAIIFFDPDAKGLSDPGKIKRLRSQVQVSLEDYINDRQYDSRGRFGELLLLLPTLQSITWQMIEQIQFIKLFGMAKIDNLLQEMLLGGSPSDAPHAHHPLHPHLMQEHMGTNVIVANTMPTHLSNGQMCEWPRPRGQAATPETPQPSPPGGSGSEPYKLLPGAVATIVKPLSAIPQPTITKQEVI
Summary of the method: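 COS-7 cells were transiently transfected by CaPO4 with an expression vector for a human HNF4α isoform, and nuclear extracts were prepared from them. The extracts were applied to a custom Agilent SurePrint G3 4x180k array of double-stranded ~60-nt oligonucleotides, with ~44,000 test sequences spotted in quadruplicate. An Agilent G2565CA scanner imaged bound HNF4α at 2-µm resolution. Binding signal is the background-corrected, normalized gProcessedSignal from Agilent software.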

Going from “GGGTTAGGCCTTTAGAGGATTTACTTATACGCCTAGGGAGATTAGAGTATCGGTCGA” to “TGCTCATAGCTACGGGTGACCTTGAGCACTGCCTAGGGAGATTAGAGTATCGGTCGA”, the binding signal rises from 0.821 log2 normalized intensity to 3.93 log2 normalized intensity.

Going from “TCCTCTTCCCTACCCCCTGGGAGTAACCTGGCCTAGGGAGATTAGAGTATCGGTCGA” to “TACATTGGACAACTGTACTTTGGACTGGGGGCCTAGGGAGATTAGAGTATCGGTCGA”, the binding signal rises from 3.13 log2 normalized intensity to 6.69 log2 normalized intensity.

First: GACTCATCTCCAAACGAGACTTTGGACTTTGCCTAGGGAGATTAGAGTATCGGTCGA
Second: ACAGTTCTGATACATTGGACAACTGTACTTGCCTAGGGAGATTAGAGTATCGGTCGA
The binding signal of the first is higher: 9.58 log2 normalized intensity for the first, 2.21 log2 normalized intensity for the second.

First: AAAGGGACTCATCTCCAAACGAGACTTTGGGCCTAGGGAGATTAGAGTATCGGTCGA
Second: CACAAATTGGAGAGCATCTTGGACTTGGGAGCCTAGGGAGATTAGAGTATCGGTCGA
The binding signal of the first is lower: 2.23 log2 normalized intensity for the first, 3.16 log2 normalized intensity for the second.

First: TCTGATACATTGGACAACTGTACTTTGGACGCCTAGGGAGATTAGAGTATCGGTCGA
Second: GAAGGAGAGAGAGGGAGAGTGGCCTTTGGAGCCTAGGGAGATTAGAGTATCGGTCGA
The binding signal of the first is higher: 8.02 log2 normalized intensity for the first, 4.12 log2 normalized intensity for the second.

Compared with “CTCCAAACATCTTTGGTATGGACTGATATTGCCTAGGGAGATTAGAGTATCGGTCGA”, “CAAACGAGACTTTGGACTTTGGACTTGGGAGCCTAGGGAGATTAGAGTATCGGTCGA” is higher in binding signal: 1.85 log2 normalized intensity for the first, 10.9 log2 normalized intensity for the second.

Compared with “GTGACTACCTGGTTAAAAGGACAACCTTCGGCCTAGGGAGATTAGAGTATCGGTCGA”, “AGAATGTGGTTCTTTTCATTAAATATTTAAGCCTAGGGAGATTAGAGTATCGGTCGA” is higher in binding signal: -0.397 log2 normalized intensity for the first, 0.534 log2 normalized intensity for the second.

Compared with “ATGCTATCTCCCAGTTCTTTTGACCTTTGCGCCTAGGGAGATTAGAGTATCGGTCGA”, “CCAGTTCTTTTGACCTTTGCCTCATTCTTAGCCTAGGGAGATTAGAGTATCGGTCGA” is lower in binding signal: 8.5 log2 normalized intensity for the first, 7.02 log2 normalized intensity for the second.

Compared with “AGTTATATCTTACCTCCTTCTCCCCCATGCGCCTAGGGAGATTAGAGTATCGGTCGA”, “TCCTTTTGACCACAGTTATCTCCCCAGCTTGCCTAGGGAGATTAGAGTATCGGTCGA” is lower in binding signal: 4.73 log2 normalized intensity for the first, 2.38 log2 normalized intensity for the second.

First: ATCTCCCAGTTCTTTTGACCTTTGCCTCATGCCTAGGGAGATTAGAGTATCGGTCGA
Second: CCTCAATGCTATCTCCCAGTTCTTTTGACCGCCTAGGGAGATTAGAGTATCGGTCGA
The binding signal of the first is higher: 8.61 log2 normalized intensity for the first, 2.7 log2 normalized intensity for the second.

First: TAGGCATGCAAACTTTGTTTAATGATTGCAGCCTAGGGAGATTAGAGTATCGGTCGA
Second: GGTACTGGAAACTGGGCAAGGTCCATTACGGCCTAGGGAGATTAGAGTATCGGTCGA
The binding signal of the first is lower: 0.0707 log2 normalized intensity for the first, 3.56 log2 normalized intensity for the second.

First: CACCTTCTTTCTCCCAGAGGTCGATCTGATGCCTAGGGAGATTAGAGTATCGGTCGA
Second: CACTTCTGAAAAAAATATTGAACAAAGATTGCCTAGGGAGATTAGAGTATCGGTCGA
The binding signal of the first is higher: 2.25 log2 normalized intensity for the first, 0.276 log2 normalized intensity for the second.

Going from “ACTGACCTTTGAGAGTCAACACTGAAATAGGCCTAGGGAGATTAGAGTATCGGTCGA” to “GAAAATATTTCTCTGAACTTTGACCTATAGGCCTAGGGAGATTAGAGTATCGGTCGA”, the binding signal rises from 2.06 log2 normalized intensity to 9.31 log2 normalized intensity.

Compared with “GGTGAAATAGCTGAACTATTTAAGGCCTTTGCCTAGGGAGATTAGAGTATCGGTCGA”, “AGTTGGAAAATATTTCTCTGAACTTTGACCGCCTAGGGAGATTAGAGTATCGGTCGA” is higher in binding signal: 0.507 log2 normalized intensity for the first, 8.68 log2 normalized intensity for the second.

Sequence “TCTTTGATTAGGAAAGGGAACTCCCTGACCGCCTAGGGAGATTAGAGTATCGGTCGA” has a binding signal of 0.445 log2 normalized intensity.
